Cruzain inh noDet = blocks cruzain activity in detergent-free assay. Potency, µM, without a hit: max response, negative = inhibition, hits mostly inhibitors. 200,000 tested, 2.3% active. P25779. AID 1476. purified cruzain, Z-FR-AMC fluorescence, no detergent;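 also: plate controls were enzyme without inhibitor for no effect and buffer without enzyme for full effect; nearly all actives have a fitted effect of over 40% in size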
Target sequence (P25779 123-467 limits assumed): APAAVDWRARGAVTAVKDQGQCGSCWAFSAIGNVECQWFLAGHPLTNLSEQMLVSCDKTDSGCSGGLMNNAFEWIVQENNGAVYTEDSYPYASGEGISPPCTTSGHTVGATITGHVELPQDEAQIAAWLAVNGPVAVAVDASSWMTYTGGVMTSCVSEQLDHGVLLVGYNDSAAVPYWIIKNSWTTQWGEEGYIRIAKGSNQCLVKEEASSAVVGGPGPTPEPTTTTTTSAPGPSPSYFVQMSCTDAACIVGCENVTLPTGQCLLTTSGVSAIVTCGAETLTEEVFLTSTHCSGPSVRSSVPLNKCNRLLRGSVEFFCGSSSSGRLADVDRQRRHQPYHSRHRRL
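Purified cruzain at 1.5 nM, pre-incubated 15 min with compound at room temperature in 100 mM sodium acetate pH 5.5, 5 mM DTT, 0.00005% Triton X-100. Reaction started with 2 uM Z-FR-AMC; AMC fluorescence increase over 60 s gives rate.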
Cruzain Triton = blocks cruzain activity in presence of Triton detergent; AID 1478; Potency, µM, inactives show max response, negative = inhibition, most hits filed as inhibitors; 200,000 tested, 0.43% active; purified cruzain, Z-FR-AMC fluorescence, 0.01% Triton; P25779;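 also: plate controls were neutral wells for no effect and buffer without enzyme for full effect; nearly all actives have a fitted effect of over 40% in size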
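In this qHTS format, compounds are incubated with 1.5 nM cruzain for 15 min at room temperature before 2 uM Z-FR-AMC is added. Release of AMC is followed at 360/450 nm, and progress is taken as the 60 s fluorescence difference.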
* marks the source's active call; other numbers are inactive results; u = inconclusive; ! = a repeat was not active. An excerpt weighted towards active compounds, which were near 2.5% of everything screened. Calls follow the shape of the dose curve; as a rule, active = well fitted curve in the direction sought with a large enough effect; inconclusive = small, poorly fitted or top-dose-only effect, or another doubt; inactive = no such curve, though single readings can be large; an effect the other way counts as inactive or inconclusive. Potency is read from the fitted curve at half-maximal effect.

SMILES | Cruzain inh noDet | Cruzain Triton
CCOC(=O)CC(=O)CSc1nc2c(c(-c3cccs3)c1C#N)CCC2 | -6% | -8%
CCOC(=O)c1sc(NC(=O)c2ccccc2OC)nc1C | 5% | -6%
COc1ccc(-n2ccnc(NCCc3ccc(S(N)(=O)=O)cc3)c2=O)cc1 | -27% | -13%
CCOc1ccc(NC(=O)Cn2cc(C(=O)c3ccc(F)cc3)c(=O)c3cc4c(cc32)OCCO4)cc1 | 6% | -1%
COc1ccc(OC)c(-c2cn(S(=O)(=O)c3ccccc3)nc2N)c1 | -1% | -14%
COc1cccc(NC(=O)/C(C#N)=C\c2cn(Cc3ccc(C)cc3)c3ccccc23)c1 | 7.9µM* | -2%
Cc1cc(C(=O)CN2C(=O)NC3(CCCc4ccccc43)C2=O)c(C)n1Cc1ccco1 (stereo not given) | u | -2%
COc1cccc(CNC(=O)c2c3c(nc4ccccc24)C(=O)N(C2CCCCC2)C3)c1 | 8% | -5%
O=C(CSc1nnc(-c2ccccc2)c(-c2ccccc2)n1)NC1CCCCC1 | -25% | -12%
O=C(Nc1nc(-c2ccccc2)cs1)c1ccc(S(=O)(=O)N2CCc3ccccc32)cc1 | 6.3µM* | -1%
CN(C)c1ccc(-c2ccc3ncnc(N(C)Cc4ccco4)c3c2)cc1 | -6% | 2%
O=C1OCCN1C(=O)[C@H]1[C@H](c2ccc(F)cc2)C(c2ccc(F)cc2)=NN1c1ccc(Br)cc1 | 25µM* | -3%
Oc1c(C=C2N=c3ccccc3=N2)sc(=S)n1-c1ccccc1 | 10µM* | -3%
COc1ccc(CNC(=O)CCCn2nc(C)c3sc4ccccc4c3c2=O)cc1OC | -22% | -5%
COc1cc2c(cc1OC)C1=NC(=O)CN1C(SCc1ccc(C)cc1)=N2 | -9% | 6%
CCC1=Nc2cc(C(=O)NC3CCCC3)ccc2Sc2ccc(Cl)cc21 | 7.9µM* | -3%
CCc1ccc(N2C(=O)NC(=O)/C(=C\c3cccn3CCOc3ccc(C(C)C)cc3)C2=O)cc1 | 10µM* | -1%
CCC(C)c1ccc2oc(-c3ccc(NC(=O)c4ncn[nH]4)cc3)nc2c1 (stereo not given) | 4µM* | -10%
Cc1ccc(C(=O)CC(=O)COc2ccc(Cl)cc2C)cc1 | 11% | -4%
O=C(NCc1ccccc1)C(=O)Nc1c2c(nn1-c1ccccc1)CSC2 | u | -2%
CCc1cc2cc(C)ccc2nc1SCC(=O)Nc1cc(C)on1 | -12% | 2%
Cc1ccc(C)o1 | -2% | 1%
CCCN(CC1CC1)c1nc(C)nc(Nc2c(Cl)cc(Cl)cc2Cl)c1Cl | 25µM*! | -2%
COc1ccc(S(=O)(=O)c2c(C(=O)c3ccc(C)c(C)c3)cnc3ccc(F)cc23)cc1 | 13µM* | -3%
O=C(Cn1c(=O)c2cccn2c2cccnc21)NCc1cccc(F)c1 | -1% | -4%
SMILES | Cruzain inh noDet | Cruzain Triton
CCOC(=O)c1c(-c2ccc(C)o2)csc1NC(=O)CSc1nnc(C)s1 | u | -7%
COCCn1c(=NC(=O)CN2C(=O)CCC2=O)sc2cc(S(N)(=O)=O)ccc21 | 5% | -6%
CCN(CC)C(=O)c1ccc2c(c1)N(Cc1c(F)cccc1Cl)C(=O)c1ccccc1S2 | -6% | -5%
O=S(=O)(c1ccccc1)N1CCn2c(nc3ccccc32)C1 | -13% | -7%
CCOc1ccccc1NC(=O)c1ccccc1-c1nc(-c2ccccc2)no1 | 4% | -1%
O=S(=O)(c1cccc(-c2nnc(SCc3ccc(Cl)cc3)o2)c1)N1CCCCC1 | -23% | -1%
O=[N+]([O-])c1cccc(/C([O-])=C(/C(=S)Nc2ccccc2)[n+]2ccccc2)c1 | 25µM* | -22%
CC(=O)c1ccc(N2CCN(S(=O)(=O)c3ccc4[nH]c5c(c4c3)CCCCC5)CC2)cc1 | 10µM* | -6%
CCOC(=O)C1(N(CC)CC)Sc2cc(C)ccc2NC1=O (stereo not given) | -1% | -8%
COC(=O)c1c(C)sc(-c2c(-c3ccc(F)cc3)[nH]c3[nH]c(=O)[nH]c(=O)c23)c1O | -6% | -9%
CCOc1ccc(C(=O)Nc2ccc(S(=O)(=O)N3CCCCC3c3cccnc3)cc2)cc1 (stereo not given) | 2% | -4%
Cc1cccc(C)c1NC(=O)c1oc2c(c1C)-c1nn(Cc3ccccc3)cc1CC2 | 12% | -5%
O=C(Nc1nc(-c2ccccc2)cs1)c1ccc2c(c1)S(=O)(=O)c1ccccc1C2=O | u | -4%
Cc1ccc(Cn2c(SCC(C)C)nc3c2c(=O)[nH]c(=O)n3C)cc1 | 10µM* | 1%
CCc1ccccc1NC(=O)Cc1ccc(-n2c(C)nc3cccnc32)cc1 | -2% | -21%
COC(=O)c1c(NC(=O)c2ccc(C)c(S(=O)(=O)Nc3ccccc3C)c2)sc2c1CCCC2 | 7.9µM* | 1%

Assay outcomes deposited in PubChem by National Center for Advancing Translational Sciences (NCATS).
